PubChem BioAssay AID1159580 (chemical genetic matrix, 2015)
Values joined by “and” are separate entries in the source; they are usually repeats but may differ in a detail not shown here. Identical values can stand only once. About 2,000 (36%) of roughly 5,500 compounds were called active. Another 18% or so got no clear call; they are omitted. Cut-off read from the data, not from the text of the source: active = normalized growth mostly below about 0.91 (no sharp cut-off); inconclusive = no clear call, values can overlap the other calls; inactive = mostly above about 0.92. The list shows a part of the results.

Assay: chemical genetic growth profiling, strain panel (AID 1159580);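 note: tested at 20 µM; growth read once vehicle control cultures reached saturation at 30 °C; 1 = growth at the plate median or of vehicle wells; lower values mean less growth of the strain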
Conditions: S. cerevisiae deletion strains, growth OD

Measured: normalized growth

COc1cc([C@@H]2c3cc4c(cc3[C@H](OC(C)=O)[C@H]3COC(=O)[C@@H]23)OCO4)cc(OC)c1OC
inactive: locus YAL021C, strain ccr4, active compounds read low 1.01 | locus YAL026C, strain drs2, active compounds read low 0.991 | locus YAL030W, strain snc1, active compounds read low 1.01 | locus YBL061C, strain skt5, active compounds read low 1.01 | locus YBR009C, strain hhf1, active compounds read low 0.996 | locus YBR021W, strain FUR4, active compounds read low 1.01 | locus YBR023C, strain chs3, active compounds read low 1.01 | locus YBR171W, strain sec66, active compounds read low 1 | locus YBR229C, strain ROT2, active compounds read low 1.01 | locus YBR231C, strain swc5, active compounds read low 1.01 | locus YBR279W, strain paf1, active compounds read low 1 | locus YCL011C, strain gbp2, active compounds read low 1 | locus YCL016C, strain dcc1, active compounds read low 1 | locus YCL029C, strain bik1, active compounds read low 1.01 | locus YCL069W, strain vba3, active compounds read low 1 | locus YCR088W, strain abp1, active compounds read low 0.982 | locus YDL005C, strain med2, active compounds read low 1 | locus YDL035C, strain GPR1, active compounds read low 1.02 | locus YDL040C, strain nat1, active compounds read low 1 | locus YDL074C, strain BRE1, active compounds read low 1.02 | locus YDL101C, strain DUN1, active compounds read low 1.01 | locus YDL185W, strain tfp1, active compounds read low 1.03 | locus YDL192W, strain arf1, active compounds read low 1.04 | locus YDR001C, strain nth1, active compounds read low 0.99 | locus YDR069C, strain doa4, active compounds read low 1.01 | locus YDR101C, strain arx1, active compounds read low 1.01 | locus YDR137W, strain rgp1, active compounds read low 1.03 | locus YDR150W, strain NUM1, active compounds read low 1.01 | locus YDR159W, strain sac3, active compounds read low 1.01 | locus YDR162C, strain NBP2, active compounds read low 1.01 | locus YDR195W, strain ref2 0.972 | locus YDR297W, strain sur2, active compounds read low 1.01 | locus YDR318W, strain mcm21, active compounds read low 1.02 | locus YDR334W, strain swr1, active compounds read low 0.969 | locus YDR335W, strain msn5, active compounds read low 1.01 | locus YDR388W, active compounds read low 1.02 | locus YDR392W, strain spt3, active compounds read low 0.998 | locus YDR502C, strain sam2, active compounds read low 1.01 | locus YEL003W, strain gim4, active compounds read low 0.998 | locus YEL037C, strain rad23, active compounds read low 0.985 | locus YEL061C, strain CIN8 (second series), active compounds read low 0.98 | locus YEL061C, strain CIN8, active compounds read low 1.01 | locus YER015W, strain faa2, active compounds read low 1.01 | locus YER016W, strain bim1, active compounds read low 1.01 | locus YER110C, active compounds read low 1.02 | locus YER111C, strain swi4, active compounds read low 1.01 | locus YER155C, strain BEM2 (second series), active compounds read low 1.01 | locus YER155C, strain BEM2, active compounds read low 0.998 | locus YER167W, strain BCK2, active compounds read low 1.02 | locus YFR010W, strain ubp6, active compounds read low 0.98 | locus YGL078C, strain dbp3, active compounds read low 1.03 | locus YGL086W, strain mad1, active compounds read low 1.01 | locus YGL167C, strain pmr1, active compounds read low 1 | locus YGL173C, strain kem1, active compounds read low 1.01 | locus YGL227W, strain vid30, active compounds read low 0.994 | locus YGL240W, strain doc1, active compounds read low 1.01 | locus YGL248W, strain PDE1, active compounds read low 1.01 | locus YGL253W, strain hxk2, active compounds read low 1 | locus YGR078C, strain PAC10, active compounds read low 1.02 | locus YGR135W, strain pre9, active compounds read low 1.03 | locus YGR252W, strain gcn5, active compounds read low 1.01 | locus YHR013C, strain ard1, active compounds read low 1.01 | locus YHR027C, strain rpn1, active compounds read low 0.993 | locus YHR030C, strain SLT2, active compounds read low 1.01 and 0.979 | locus YHR079C, strain IRE1 (second series), active compounds read low 1.03 | locus YHR079C, strain IRE1, active compounds read low 0.985 | locus YHR094C, strain hxt1, active compounds read low 1.03 | locus YHR129C, strain ARP1, active compounds read low 1.01 | locus YHR142W, strain chs7, active compounds read low 0.995 | locus YHR200W, strain rpn10, active compounds read low 1.04 | locus YIL066C, strain RNR3, active compounds read low 1.02 | locus YIL073C, strain SPO22, active compounds read low 1.07 | locus YIL125W, strain kgd1, active compounds read low 1.01 | locus YIR030C, strain dcg1, active compounds read low 1.01 | locus YJL092W, strain hpr5, active compounds read low 0.986 | locus YJL095W, strain BCK1 (second series), active compounds read low 0.999 | locus YJL095W, strain BCK1, active compounds read low 1.01 and 1.04 | locus YJL115W, strain asf1, active compounds read low 0.993 | locus YJL129C, strain trk1, active compounds read low 1.01 | locus YJL134W, strain LCB3, active compounds read low 1.01 | locus YJL154C, strain vps35, active compounds read low 0.978 | locus YJL164C, strain tpk1, active compounds read low 1.01 | locus YJL166W, strain qcr8, active compounds read low 1.02 | locus YJL168C, strain set2, active compounds read low 1.02 | locus YJL187C, strain SWE1 (second series), active compounds read low 1.02 | locus YJR043C, strain POL32, active compounds read low 1.01 | locus YJR066W, strain TOR1, active compounds read low 0.931 | locus YKL009W, strain mrt4, active compounds read low 0.999 | locus YKL068W, active compounds read low 1.01 | locus YKL085W, strain MDH1 (second series), active compounds read low 1 | locus YKL085W, strain MDH1, active compounds read low 1 | locus YKL160W, strain elf1, active compounds read low 1.01 | locus YKL190W, strain CNB1, active compounds read low 1.01 | locus YKR001C, strain vps1, active compounds read low 1.03 | locus YKR026C, strain gcn3, active compounds read low 0.997 | locus YKR091W, strain srl3, active compounds read low 1 | locus YLL001W, strain dnm1, active compounds read low 0.991 | locus YLL026W, active compounds read low 1.01 | locus YLL041C, strain sdh2, active compounds read low 0.997 | locus YLR027C, strain aat2, active compounds read low 1 | locus YLR039C, strain RIC1, active compounds read low 1.01 | locus YLR058C, strain SHM2, active compounds read low 1.01 | locus YLR102C, strain apc9, active compounds read low 1.03 | locus YLR113W, strain HOG1, active compounds read low 1.08 | locus YLR221C, strain rsa3, active compounds read low 1.01 | locus YLR258W, strain gsy2, active compounds read low 1.01 | locus YLR262C, strain YPT6 (second series), active compounds read low 0.956 | locus YLR262C, strain YPT6, active compounds read low 1.07 | locus YLR268W, strain sec22, active compounds read low 1.01 | locus YLR320W, strain mms22, active compounds read low 1.01 | locus YLR330W, strain CHS5, active compounds read low 1.01 | locus YLR342W, strain FKS1 (second series), active compounds read low 1.02 | locus YLR342W, strain FKS1, active compounds read low 1 | locus YLR357W, strain rsc2, active compounds read low 0.973 | locus YLR370C, strain arc18, active compounds read low 1.02 | locus YLR371W, strain rom2, active compounds read low 1.02 | locus YLR384C, strain iki3, active compounds read low 0.994 | locus YLR418C, strain cdc73, active compounds read low 1.03 | locus YML016C, strain PPZ1, active compounds read low 1.01 | locus YML032C, strain rad52, active compounds read low 1.02 | locus YML120C, strain ndi1, active compounds read low 1.01 | locus YML124C, strain tub3, active compounds read low 1.02 | locus YMR058W, strain fet3, active compounds read low 1 | locus YMR078C, strain ctf18, active compounds read low 1.05 | locus YMR125W, strain sto1, active compounds read low 0.986 | locus YMR129W, active compounds read low 1 | locus YMR205C, strain PFK2, active compounds read low 0.995 | locus YMR223W, strain ubp8, active compounds read low 1.03 | locus YMR231W, strain pep5, active compounds read low 1 | locus YMR263W, strain SAP30, active compounds read low 1.01 | locus YMR307W, strain GAS1, active compounds read low 1.04 | locus YNL067W, strain RPL9B, active compounds read low 1.02 | locus YNL071W, strain lat1, active compounds read low 0.991 | locus YNL183C, strain NPR1, active compounds read low 0.972 | locus YNL209W, strain ssb2, active compounds read low 0.989 | locus YNL233W, strain BNI4, active compounds read low 1.01 | locus YNL248C, strain rpa49, active compounds read low 0.961 | locus YNL250W, strain rad50, active compounds read low 1.03 | locus YNL271C, strain bni1, active compounds read low 1.02 | locus YNL298W, strain CLA4, active compounds read low 1.02 | locus YNL307C, strain MCK1, active compounds read low 1.02 | locus YNL322C, strain KRE1 (second series), active compounds read low 1 | locus YNL322C, strain KRE1, active compounds read low 1.01 | locus YNR049C, strain mso1, active compounds read low 0.993 | locus YNR052C, strain pop2, active compounds read low 1.03 | locus YOL006C, strain TOP1, active compounds read low 1.07 | locus YOL012C, strain htz1 0.847 | locus YOL147C, strain pex11, active compounds read low 1.01 | locus YOR001W, strain rrp6, active compounds read low 0.987 | locus YOR061W, strain CKA2, active compounds read low 1.01 | locus YOR069W, strain VPS5, active compounds read low 1.01 | locus YOR070C, strain gyp1, active compounds read low 1.01 | locus YOR080W, strain dia2, active compounds read low 1 | locus YOR083W, strain WHI5, active compounds read low 1.01 | locus YOR106W, strain vam3, active compounds read low 1 | locus YOR136W, strain idh2, active compounds read low 1.02 | locus YOR144C, strain elg1, active compounds read low 1.01 | locus YOR184W, strain ser1, active compounds read low 1.03 | locus YOR231W, strain MKK1, active compounds read low 0.986 | locus YOR265W, strain rbl2, active compounds read low 1 | locus YOR270C, strain vph1, active compounds read low 0.847 | locus YOR290C, strain snf2, active compounds read low 1.01 | locus YOR316C, strain cot1, active compounds read low 1.01 | locus YPL051W, strain arl3, active compounds read low 1.03 | locus YPL078C, strain atp4, active compounds read low 0.978 | locus YPL106C, strain sse1, active compounds read low 1.01 | locus YPL240C, strain hsp82, active compounds read low 0.993 | locus YPL241C, strain CIN2, active compounds read low 1.02 | locus YPL256C, strain CLN2, active compounds read low 1 | locus YPR119W, strain clb2, active compounds read low 1.04 | locus YPR141C, strain kar3, active compounds read low 1.03 | locus YPR163C, strain tif3, active compounds read low 1.03 | locus YPR167C, strain met16, active compounds read low 1.01 | strain wtn01, active compounds read low 1.03
